Results filed as inconclusive are left out. A call without a number means that no potency is given here. Activity calls are given as the source filed them. Unless noted, the call rests on the fitted dose curve; in most records, active means well fitted curve in the direction sought with a large enough effect; inconclusive means small, poorly fitted or top-dose-only effect, or another doubt; inactive means no such curve, though single readings can be large; an effect the other way counts as inactive or inconclusive.
Key:
[1] = Validation of Assay for Modulators of Lamin A Splicing (AID 1459; active means well fitted curve in the direction sought with a large enough effect in the signal ratio; the % refers to the signal ratio;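 further: cells exposed to compound for two days before reading; ratio rise marks activators and ratio drop marks inhibitors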)
Procedure, shortened: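 HeLa S3 lamin A-EGFP/DsRed2 stable clone, 600 cells/well, Opti-MEM 2% FBS; compounds by pin tool; 48 hrs, 37 °C/5% CO2; Acumen 488 nm scan, objects 10-100 um; GFP/RFP intensity ratio.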

[2] = target: DNA repair nuclease/redox regulator APEX1 (Homo sapiens) (UniProt P27695); assay: qHTS Validation Assay for Inhibitors of the Human Apurinic/apyrimidinic Endonuclease 1 (APE1) (AID 1705;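 further: TAMRA fluorescence gain over two minutes as APE1 cuts a quenched THF abasic duplex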)
Chain of DNA repair nuclease/redox regulator APEX1 (Homo sapiens) (P27695 whole entry, looked up): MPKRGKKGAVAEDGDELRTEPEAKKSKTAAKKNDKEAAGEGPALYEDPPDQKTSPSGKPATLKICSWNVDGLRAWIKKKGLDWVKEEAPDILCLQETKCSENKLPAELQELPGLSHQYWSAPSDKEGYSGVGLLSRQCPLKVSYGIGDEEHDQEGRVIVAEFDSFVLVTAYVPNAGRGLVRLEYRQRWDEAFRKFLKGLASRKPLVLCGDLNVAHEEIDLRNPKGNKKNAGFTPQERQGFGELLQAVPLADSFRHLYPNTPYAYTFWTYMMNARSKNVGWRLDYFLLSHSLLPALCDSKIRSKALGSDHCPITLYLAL
Procedure, shortened: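 qHTS, 1536-well. APE1 + cpd 15 min RT → 50 nM TAMRA/BHQ-2 THF-abasic dsDNA substrate → kinetic fluorescence, 3 reads/60 s; delta(read3−read1) = reaction progress. No-enzyme buffer = negative control.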

[3] = Counterscreen for APE1 Inhibitors: Fluorescent Dye Displacement Validation Assay (AID 1707)
Procedure, shortened: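 ThO 250 nM + dsDNA 50 nM (THF abasic site, 5'-TAMRA), Tris-HCl pH7.5/50mM NaCl/2 mM MgCl2/0.01% Tween-20; compounds pin-transferred; ex 480/em 540 nm endpoint. Neutral = no compound; no-DNA ThO wells = negative control.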

[4] = target: Endonuclease 4 (Escherichia coli (strain K12)) (UniProt P0A6C1); assay: Counterscreen for APE1 Inhibitors: qHTS Validation Assay for Inhibitors of Endonuclease IV (AID 1708)
Procedure, shortened: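 Enzymatic AP-site incision assay using a double-stranded THF substrate labelled with TAMRA and BHQ-2; released fluorescence signals activity. Enzyme 2 nM, substrate 50 nM, 15 min compound preincubation.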

[5] = qHTS for differential inhibitors of proliferation of Plasmodium falciparum line 7G8 (AID 1815);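 further: potency means the concentration at half of the fitted maximal effect; parasite growth measured after three days of incubation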
[6] = qHTS for differential inhibitors of proliferation of Plasmodium falciparum line Dd2 (AID 1882); conditions: Potency: Plasmodium falciparum Dd2 proliferation inhibition;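 further: compound exposure of 72 h on infected erythrocytes; nearly all actives have a fitted effect of over 65% in size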
Procedure, shortened: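 SYBR Green I DNA fluorescence read-out, ex 485/em 535 nm. Signals were normalized to 0.29 uM artemisinin and DMSO wells, then corrected using vehicle-only plates flanking each stack. Parasite growth ran 72 h in erythrocytes before lysis.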

[7] = Primary qHTS for small molecule stabilizers of the endoplasmic reticulum resident proteome: Secreted ER Calcium Modulated Protein (SERCaMP) assay (AID 1508630)
Procedure, shortened: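 GLuc-SERCaMP-expressing SH-SY5Y cells, pretreated 16 h with compound, are challenged with thapsigargin to empty ER calcium stores; after 4 h, coelenterazine is added directly to the medium and luminescence is imaged.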

[8] = system: AA1029; assay: qHTS profiling for inhibitors of Plasmodium falciparum proliferation (AID 504749); further: nearly all actives have a fitted effect of over 60% in size; further: potency means the concentration at half of the fitted maximal effect; conditions: P. falciparum in erythrocytes, SYBR Green DNA, 72 h; series mostly up to 28.7 µM
Procedure, shortened: (§1)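 Three-day growth assay of blood-stage parasites in erythrocytes (0.3% parasitemia, 2.5% hematocrit) at 37 C, 5% CO2, quantified by SYBR Green DNA staining after overnight detergent lysis.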

[9] = system: CP260; assay: as above; conditions: P. falciparum in erythrocytes, SYBR Green DNA, 72 h; series mostly up to 28.7 µM
Procedure, shortened: as §1

[10] = system: CP286; assay: as above; conditions: P. falciparum in erythrocytes, SYBR Green DNA, 72 h; series mostly up to 28.7 µM
Procedure, shortened: as §1

[11] = system: DIV14; assay: as above; conditions: P. falciparum in erythrocytes, SYBR Green DNA, 72 h; series mostly up to 28.7 µM
Procedure, shortened: as §1

[12] = system: DIV17; assay: as above; conditions: P. falciparum in erythrocytes, SYBR Green DNA, 72 h; series mostly up to 28.7 µM
Procedure, shortened: as §1

[13] = system: ICS; assay: as above; conditions: P. falciparum in erythrocytes, SYBR Green DNA, 72 h; series mostly up to 28.7 µM
Procedure, shortened: as §1

[14] = system: JCK; assay: as above; conditions: P. falciparum in erythrocytes, SYBR Green DNA, 72 h; series mostly up to 28.7 µM
Procedure, shortened: as §1

[15] = system: N140; assay: as above; conditions: P. falciparum in erythrocytes, SYBR Green DNA, 72 h; series mostly up to 28.7 µM
Procedure, shortened: as §1

[16] = system: PC15; assay: as above; conditions: P. falciparum in erythrocytes, SYBR Green DNA, 72 h; series mostly up to 28.7 µM
Procedure, shortened: as §1

[17] = system: TAB165; assay: as above; conditions: P. falciparum in erythrocytes, SYBR Green DNA, 72 h; series mostly up to 28.7 µM
Procedure, shortened: as §1

[18] = Confirmation and Secondary Assay for Modulators of Hemoglobin Beta Chain Splicing at IVS2 654 locus (AID 910);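 further: HeLa cells stably carrying EGFP split by mutant beta-globin IVS2-654 intron; per-well total GFP intensity by laser scanning cytometry after 2-day treatment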
Procedure, shortened: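 Readout: per-well total peak green fluorescence (488 nm ex, 500–520 nm em) from objects 5–250 µm, reflecting correct splicing of an EGFP-654 reporter. Compounds were applied for 2 days at 37 °C to overnight-plated HeLa EGFP-654 cells; controls were DMSO and 500 nM IVS2-654 PNA.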

[19] = Confirmation and Secondary Assay for Modulators of Hemoglobin Beta Chain Splicing at IVS2 705 locus (AID 930);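 further: HeLa cells stably expressing the EGFP-705 splicing reporter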
Procedure, shortened: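 Restored EGFP fluorescence after 2-day compound exposure reports splicing correction in IVS2-705 EGFP reporter HeLa cells; positive control was 500 nM splice-blocking PNA oligo. Signal measured as well total peak GFP intensity (488 nm excitation).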

[20] = system: CP266; assay: qHTS profiling for inhibitors of Plasmodium falciparum proliferation (AID 504749); further: nearly all actives have a fitted effect of over 60% in size; further: potency means the concentration at half of the fitted maximal effect; conditions: P. falciparum in erythrocytes, SYBR Green DNA, 72 h; series mostly up to 28.7 µM
Procedure, shortened: as §1

Structure (SMILES): CN(CCOc1ccc(C[C@H](Nc2ccccc2C(=O)c2ccccc2)C(=O)O)cc1)c1ccccn1
- outcome [1]: inactive
- Potency [2]: inactive
- Potency [3]: inactive
- outcome [4]: inactive
- Potency [5]: 8.91 µM (active)
- Potency [6]: inactive
- Potency [7]: inactive

Structure (SMILES): C[C@@]12C(=O)OC(=O)[C@]1(C)[C@H]1CC[C@@H]2O1
- Potency [8]: 3.16 µM (active)
- Potency [9]: 0.631 µM (active)
- Potency [10]: 2.82 µM (active)
- Potency [11]: 1.14 µM (active)
- Potency [12]: 2.03 µM (active)
- Potency [13]: 3.98 µM (active)
- Potency [14]: 3.98 µM (active)
- Potency [15]: 4.47 µM (active)
- Potency [16]: 3.98 µM (active)
- Potency [17]: 2 µM (active)

Structure (SMILES): C=C1CCC2[C@](C)(CO)C(O)CC[C@]2(C)C1C/C=C1/C(=O)OCC1O (stereo partly drawn)
- outcome [18]: inactive
- outcome [19]: inactive
- Potency [20]: inactive

Structure (SMILES): COC1=C(OC)C(=O)C(C/C=C(\C)CC/C=C(\C)CC/C=C(\C)CC/C=C(/C)CC/C=C(\C)CC/C=C(\C)CC/C=C(\C)CC/C=C(\C)CC/C=C(\C)CCC=C(C)C)=C(C)C1=O
- outcome [18]: inactive
- outcome [19]: inactive

Structure (SMILES): CC(/C=C1\SC(=S)N(CC(=O)O)C1=O)=C\c1ccccc1
- Potency [8]: inactive
- Potency [9]: inactive
- Potency [20]: inactive
- Potency [10]: inactive
- Potency [11]: inactive
- Potency [12]: inactive
- Potency [13]: inactive
- Potency [14]: inactive
- Potency [15]: inactive
- Potency [16]: inactive
- Potency [17]: inactive
